Source: ChEMBL document CHEMBL4513146, “CO-ADD screening of Karazin Kharkiv National University (Ukraine) compounds”
Potency and affinity values are given separately.

Experiments:
Klebsiella pneumoniae = details: Concentration 32 ug.mL-1;; ASSAY_TEST Inhibition of Bacterial Growth; detection method Absorption (OD600); MEDIA CAMHB; plate type 384well; NBS; CORNING #3640; time 18 hr
Candida albicans = details: Concentration 32 ug.mL-1; ASSAY_TEST Inhibition of Fungal Growth; detection method Absorption (OD530)
Cryptococcus neoformans = details: Concentration 32 ug.mL-1; ASSAY_TEST Inhibition of Fungal Growth; detection method Resazurin; Absorption (OD600-OD570); plate type 384well; NBS; CORNING #3640

| Compound | Inhibition (Klebsiella pneumoniae) | Inhibition (Candida albicans) | Inhibition (Cryptococcus neoformans) |
| --- | --- | --- | --- |
| O=C(CCc1nnc2c(N3CCCCC3)nc3ccccc3n12)NCc1ccccc1Cl | 12.77% | 4.01% | -16.16% |
| Cn1c(=O)c2ccc(C(=O)NC3CCCC3)cc2n2c(SCc3c(F)cccc3Cl)nnc12 | 14.92% | 3.13% | -23.81% |
| Cc1cccc(Oc2nccn3c(=O)n(CC(=O)Nc4ccccc4C(F)(F)F)nc23)c1C | 10.49% | -0.97% | -7.67% |
| COC(=O)c1ccc(NC(=O)CSc2nnc3ccc(C(=O)Nc4cccc(F)c4)cn23)cc1 | 4.63% | 2.52% | -5.98% |
| O=C(Cn1nc2c(Oc3ccc(Cl)cc3)nccn2c1=O)Nc1ccc2c(c1)OCO2 | 8.17% | 2.32% | -10.77% |
| O=C(Cn1nc2c3cc(-c4ccccc4)nn3ccn2c1=O)N1CCN(c2ccccc2F)CC1 | 9.85% | 1.75% | -28.45% |
| CC(C)Cn1c(=O)c2sccc2n2c(=O)n(CC(=O)NC(C)C)nc12 | 6.06% | 1.49% | -7.6% |
| COc1cccc(-n2ccn3c(=O)n(Cc4ccc([N+](=O)[O-])cc4)nc3c2=O)c1 | 8.52% | 4.1% | -8.87% |
| O=C(CCc1nnc2c(N3CCCCC3)nc3ccccc3n12)NCc1ccccc1F | 14.62% | 1.76% | -9.32% |
| O=C(CSc1nnc2c(=O)n(-c3ccc(F)c(F)c3)ccn12)c1ccccc1Cl | 10.86% | 3.43% | -7.06% |
| CCc1ccc(N(Cc2ccc(C)cc2)S(=O)(=O)c2cccn3cnnc23)cc1 | -0.39% | 4.26% | -5.61% |
| COc1ccc(NC(=O)Cn2nc3c(SCc4ccc(Cl)cc4)nccn3c2=O)cc1OC | 3.8% | 27.48% | -20.96% |
| Cc1ccc(NC(=O)CSc2nc3ccccc3n3c(C)nnc23)c(Br)c1 | 14.29% | 22.27% | -9.59% |
| COc1ccc(NC(=O)Cn2nc3c(Sc4ccccc4)nccn3c2=O)cc1OC | 6.09% | 1.58% | -22.41% |
| COC(=O)c1ccc(NC(=O)Cn2nc3ccc(S(=O)(=O)C4CCCCC4)nn3c2=O)cc1 | 9.79% | 17.49% | -8.73% |
| Cc1ccc(-c2cc3c4nnc(SCC(=O)Nc5cccc(Cl)c5C)n4ccn3n2)cc1 | -0.41% | 0.76% | -8.53% |
| COc1cccc(CN(c2cc(F)cc(F)c2)S(=O)(=O)c2ccc3nnc(C)n3c2)c1 | 6.42% | 1.34% | -5.08% |
| Cc1cccc(Sc2nccn3c(=O)n(CC(=O)Nc4ccc(Br)cc4C)nc23)c1 | 8.64% | 6.35% | -17.23% |
| COc1cccc(CN(c2cc(C)cc(C)c2)S(=O)(=O)c2cccn3c(C)nnc23)c1 | -4.31% | 1.08% | -6.64% |
| CCc1cccc(NC(=O)Cn2nc3c(SCc4ccc(Cl)cc4)nccn3c2=O)c1 | 7.77% | 22.52% | -20.82% |
| COc1ccc(NC(=O)c2ccc3nn(CC(=O)Nc4cccc(SC)c4)c(=O)n3c2)cc1 | -1.25% | 7.63% | -24.03% |
| CCc1nnc2c(SCC(=O)Nc3ccc(C(C)=O)cc3)nc3ccccc3n12 | 9.87% | 2.43% | -19.53% |
| CCCCN(C)c1ccc2nnc(CCc3nc(-c4ccc(OCc5ccccc5)cc4)no3)n2n1 | 3.94% | 9.14% | -39.2% |
| COc1ccc(C(=O)CSc2nnc3c(=O)n(-c4ccc(F)cc4)ccn23)cc1OC | 11.15% | 4.19% | -8.42% |
| COc1ccccc1NC(=O)Cn1nc2c(SC3CCCCC3)nccn2c1=O | -0.89% | 12.37% | -26.18% |
| COc1ccc(CCn2c(=O)c3sccc3n3c(=O)n(Cc4c(F)cccc4Cl)nc23)cc1OC | 4.92% | -1.61% | -23.43% |
| Cc1cc2nn(CC(=O)NCc3ccccc3)c(=O)n2c(-c2ccc(C(F)(F)F)cc2)n1 | -2.81% | 22.82% | -6.62% |
| CCOC(=O)c1ccc(NC(=O)Cn2nc3ccc(-c4ccc(Cl)cc4)nn3c2=O)cc1 | 8.58% | -0.49% | -7.91% |
| O=C(Cn1nc2ccc(Sc3cccc(F)c3)nn2c1=O)Nc1ccc(Cl)cc1 | -0.35% | 14.09% | -7.49% |
| COc1cccc(N(Cc2ccc(F)cc2)S(=O)(=O)c2ccc3nncn3c2)c1 | -3.46% | 1.11% | -15.36% |
